# NALP1 inh – NALP1 inflammasome inhibitors in reconstituted yeast, colorimetric, S. cerevisiae, triplicate retest | S. cerevisiae NALP1/ASC/caspase-1 growth, X-gal OD620, 72 h | inhibition, % at 10 µM | 280,000 compounds, 0.61% hits | AID 2071, 2009; in the data active = inhibition mostly above about 24%, no sharp cut-off; inactive = mostly below about 32%
# A3G deaminase – APOBEC3G DNA deaminase inhibitors, primary screen, biochemical, fluorescence, single-stranded DNA substrate, uHTS | recombinant A3G, ssDNA deamination FAM/TAMRA fluorescence | inhibition, % at 20 µM | 330,000 compounds, 0.28% hits;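 active = inhibition of at least 40% at 20 µM, with no more than 30% in the related APOBEC3A deaminase screen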;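 also: plate controls were DMSO wells with A3G for no effect and wells lacking A3G enzyme for full effect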
# Target sequence (Q9HC16 whole entry, looked up): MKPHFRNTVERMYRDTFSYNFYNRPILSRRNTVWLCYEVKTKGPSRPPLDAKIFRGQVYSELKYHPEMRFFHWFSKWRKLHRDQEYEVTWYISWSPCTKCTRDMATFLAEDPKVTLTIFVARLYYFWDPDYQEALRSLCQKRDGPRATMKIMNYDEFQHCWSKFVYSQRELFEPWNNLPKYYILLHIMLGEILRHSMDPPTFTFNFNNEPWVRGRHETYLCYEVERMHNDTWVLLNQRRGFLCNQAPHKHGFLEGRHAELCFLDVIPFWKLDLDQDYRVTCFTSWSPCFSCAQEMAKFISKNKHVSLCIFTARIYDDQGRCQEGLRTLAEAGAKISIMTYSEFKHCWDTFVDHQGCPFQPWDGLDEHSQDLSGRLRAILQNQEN
# Fh CTSL1 inh – Fasciola hepatica cathepsin L1 inhibitors, primary screen, counter-screen for PFM18AAP inhibitor project, biochemical, QFRET, fluorogenic peptide substrate. recombinant F. hepatica cathepsin L1, Z-Leu-Arg-MCA fluorescence. inhibition, % at 5.96 µM. 300,000 compounds, 0.49% hits. AID 1906, 2009;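 active = inhibition above the mean of all tested compounds plus 3 SD, set per screening campaign, cut at about 17% in these data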;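 also: 0% = plate median of test compound wells and 100% = 1 µM Z-Phe-Ala-diazomethylketone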
# A3A deaminase – APOBEC3A ssDNA deaminase inhibitors, primary screen, selectivity assay for APOBEC3G inhibitor project, biochemical, FAM/TAMRA oligo cleavage fluorescence; recombinant A3A, FAM/TAMRA ssDNA deamination fluorescence; inhibition, % at 20 µM; 330,000 compounds, 0.41% hits;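 active = at least 40% inhibition at 20 µM here, with at most 30% in a related deaminase screen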;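 also: plate controls were A3A with DMSO for no effect and wells lacking A3A enzyme for full effect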
# Target sequence (P31941 whole entry, looked up): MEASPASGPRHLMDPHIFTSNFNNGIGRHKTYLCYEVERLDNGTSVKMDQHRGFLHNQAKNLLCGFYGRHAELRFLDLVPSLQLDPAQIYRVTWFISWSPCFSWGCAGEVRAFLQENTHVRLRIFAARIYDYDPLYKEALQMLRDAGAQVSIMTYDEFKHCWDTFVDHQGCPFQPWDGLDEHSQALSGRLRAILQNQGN
# HGIII-sPLA2 inh – human group III sPLA2 inhibitors, primary screen, biochemical, QFRET, BODIPY PC-A2 liposome substrate | 370,000 compounds, 0.56% hits | Group 3 secretory phospholipase A2 (Homo sapiens), Q9NZ20 | inhibition, % at 12.2 µM | QFRET BODIPY PC-A2 liposome hydrolysis, fluorescence;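 active = inhibition above mean plus 3 SD of compounds lying within the high and low control bounds, cut at about 19% in these data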;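 also: 0% = median of test compound wells and 100% = no enzyme DMSO wells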
# sPLA2 confirm – human group III sPLA2 inhibitors, confirmation, biochemical, QFRET, triplicate; recombinant hGIII-sPLA2, BODIPY PC-A2 QFRET fluorescence; 2,000 compounds, 34% hits; shares compounds with HGIII-sPLA2 inh; inhibition, % at 12.2 µM;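 active = mean inhibition across triplicates above the hit cutoff set in the earlier primary screen, cut at about 19% in these data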;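 also: 0% = enzyme with DMSO and 100% = DMSO wells lacking enzyme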
# 535nm interf – 535nm fluorescence optical interference, confirmation, artefact control for HGIII-sPLA2 inhibitor project, biochemical, QFRET. shares compounds with HGIII-sPLA2 inh. BODIPY FL product fluorescence interference. inhibition, % at 12.2 µM. 2,000 compounds, 8.5% hits. AID 743282, 2014;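 active = average inhibition above the solvent-only control mean plus 3 SD, cut at about 6% in these data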;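 also: 0% = DMSO with substrate plus product and 100% = DMSO with substrate alone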
# BODIPY interf DR – 535nm fluorescence optical interference, dose response, artefact control for HGIII-sPLA2 inhibitor project, biochemical, QFRET; shares compounds with HGIII-sPLA2 inh; IC50, µM; 240 tested, under 10 active; BODIPY FL product fluorescence interference, cell-free;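 active = IC50 at or below 10 µM; inactive = IC50 above 10 µM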
# The depositor's hits bear a star; x = no result shown. Compounds with a hit are over-represented: about 2% of the library has one in this group of screens.
SMILES,NALP1 inh,A3G deaminase,Fh CTSL1 inh,A3A deaminase,HGIII-sPLA2 inh,sPLA2 confirm,535nm interf,others
Cc1ccc(Nc2nnc(SCC(=O)Nc3ncc(S(=O)(=O)c4ccc([N+](=O)[O-])cc4)s3)s2)cc1,21,-7,5,0,20*,-30,4,
CC1(C)C(=O)Nc2ccccc2N1C(=O)COC(=O)c1cc(Cl)cc(Cl)c1,x,3,x,10,0,x,x,
O=C(Nc1ccc(N2CCCCCC2)cc1)c1ccc[nH]1,x,-8,x,-3,22*,34*,-6,BODIPY interf DR=>122
C[C@H]1[C@@H](C(=O)N2CCCC2)CC(=O)/C(=N/OCc2ccccc2)C[C@@H]1c1ccccc1,x,x,x,x,-12,x,x,
O=C(O)c1ccccc1C(=O)Nc1ccc(Nc2ccc([N+](=O)[O-])cc2[N+](=O)[O-])cc1,12,-2,5,-2,22*,18,-2,
Fc1ccc(OCCCCCN2CCCC2)cc1,-6,2,-3,0,-3,x,x,
CC(C)CCC(CCNCc1ccccn1)c1ccc2c(c1)OCO2 (centres undefined),6,-6,0,1,23*,-25,-26,
CCOC(=O)c1ccc(NC(=O)CSc2nnc(SCc3cccc4ccccc34)s2)cc1,x,x,x,x,-1,x,x,
CC(C)C(N)c1csc(Nc2ccc(C(F)(F)F)cn2)n1 (centres undefined),x,x,x,x,23*,12,-10,
COc1ccc(Cn2ccc3ccc(-c4ccc5ccn(Cc6cccc(F)c6)c5c4)cc32)cc1,x,x,x,x,13,x,x,
COC(=O)C[C@@H]1CC[C@H]2[C@H](COc3ccc(NC(=O)c4cccc(C(F)(F)F)c4)cc3C(=O)N2C)O1,x,x,x,x,-13,x,x,
COCCn1c(C)cc(C(=O)COC(=O)c2cncc(Br)c2)c1C,29,-5,-8,-5,21*,6,-8,
Cc1ccc(NC(=O)c2ccc(=O)n(CC(=O)Nc3ccccc3)n2)cc1,34,-2,-4,-2,5,x,x,
Cc1ccc(Nc2n[nH]c(=S)s2)c(C)c1,x,x,x,x,20*,30*,2,BODIPY interf DR=>122
Cc1ccc(C)c(N2CCN(CC3CCCCC3)CC2)c1,16,1,-1,-4,21*,15,-12,
COc1ccc(/C=N/NC(=O)c2cc(O)c(O)c(O)c2)cc1Cn1cc([N+](=O)[O-])cn1,0,x,x,x,21*,27*,-10,
Cc1ccc(S(=O)(=O)NCCC(=O)N2CC(C)OC(C)C2)cc1 (centres undefined),x,-5,1,-1,22*,1,-8,
CC(C)CN1C(=O)C[C@@]2(C(=O)N(C)c3ccc(NS(=O)(=O)C4CC4)cc32)C1c1ccccc1 (some centres undefined),x,x,x,x,-2,x,x,
Cn1c(=O)c(C(N)=S)cn(-c2ccccc2)c1=O,10,-6,1,-3,15,x,x,
CC1(NC(=S)NCCO)CCS(=O)(=O)C1 (centres undefined),34,-2,0,2,20*,0,-8,
COC(=O)CCn1[nH]c(=O)c2ccccc2c1=O,26,-9,-4,-3,24*,-4,-4,
COC(=O)[C@]12C[C@H](CC(=O)NCc3cccc(C(F)(F)F)c3)C(=O)N(Cc3ccccc3)C1=C[C@H](C(C)(C)C)O[C@@H]2C,x,x,x,x,-12,x,x,
CC(C)n1cc(C(N)=S)c(=O)n(Cc2ccccc2)c1=O,8,-6,2,-5,21*,12,-4,
CNC(=O)[C@@H]1CC=C[C@@H]2CCN(c3ccccc3)C(=O)[C@@H]21,x,x,x,x,0,x,x,
Nc1ccc2c(c1)C(=O)c1ccc(N)cc1-2,x,x,x,x,4,x,x,
SMILES,NALP1 inh,A3G deaminase,Fh CTSL1 inh,A3A deaminase,HGIII-sPLA2 inh,sPLA2 confirm,535nm interf,others
COc1ccc(N(C(=O)c2cccc(OC)c2OC)C2C=CS(=O)(=O)C2)cc1 (centres undefined),-27,-7,5,-3,24*,8,-4,
CC(C)CCN(C)C1CCN(C(=O)Nc2ccccc2)CC1,x,x,x,x,-2,x,x,
C(=NOCc1ccccc1)c1ccncc1,x,x,x,x,1,x,x,
S=c1[nH]nc(-c2cccs2)n1Cc1ccccc1,6,30,1,-1,20*,21*,3,
O=C(Cn1nnc(-c2ccccc2F)n1)Nc1ccc(Cl)cc1,x,x,x,x,-2,x,x,
COc1ccc2oc(C(=O)Nc3nc(-c4ccccn4)cs3)c(C)c2c1,x,-4,1,1,22*,25*,-1,
Cc1ccccc1CS(=O)(=O)Cc1ccc(C(=O)Nc2ccc(F)cc2F)o1,x,x,x,x,9,x,x,
CCC(C)c1ccc(-n2c(=O)c3ccccc3n3c(=S)[nH]nc23)cc1 (centres undefined),-4,23,-2,-8,6,x,x,
CCOC(=O)[C@@]12CCCC3=C1N(CCC3)C(=O)[C@H]2CC(=O)N1CCC(c2ccccc2)CC1,x,x,x,x,1,x,x,
O=C(CSc1nc2ccccc2n1Cc1ccccc1)NN=Cc1c[nH]c2ccccc12,x,x,x,x,-23,x,x,
CCCCCCCCN1CN2Cc3cc(OC)ccc3C2CS1(=O)=O (centres undefined),x,x,x,x,-2,x,x,
N/C(=N\OC(=O)CCC1CCCC1)c1cccc([N+](=O)[O-])c1,28,-4,-18,1,21*,6,-8,
CCN1CCN(/C=N/c2nc(C)cs2)CC1,6,-4,1,0,94*,6,-3,
O=C1CN(C(=O)c2ccccc2Cl)c2ccccc2N1,8,-10,-1,-11,21*,-3,-2,
O=C(CSc1ccccc1)NNC(=O)c1ccccc1O,10,-8,-1,0,20*,9,-3,
